From PubChem BioAssay AID777 (Sanford-Burnham Center for Chemical Genomics, 2007)
Hit rate of the full screen: of about 96,000 compounds, about 19,000 (20%) were called active.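 Rule for the calls: active = blocking of liver enzyme CYP2C9 beyond about 50% at 5 µM (limit read from the data); inactive = the rest.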 These entries were drawn from the full list.

These compounds were tested against Cytochrome P450 2C9 (Homo sapiens) (UniProt P11712) (assay: blockers of cytochrome P450 2C9 activity – biochemical, luminescence, ADME assay, primary screen (AID 777)). Conditions: CYP2C9 Supersomes, luciferin-H conversion, at 5 µM, hits give high values.
Cytochrome P450 2C9 (Homo sapiens), sequence (P11712 whole entry, looked up): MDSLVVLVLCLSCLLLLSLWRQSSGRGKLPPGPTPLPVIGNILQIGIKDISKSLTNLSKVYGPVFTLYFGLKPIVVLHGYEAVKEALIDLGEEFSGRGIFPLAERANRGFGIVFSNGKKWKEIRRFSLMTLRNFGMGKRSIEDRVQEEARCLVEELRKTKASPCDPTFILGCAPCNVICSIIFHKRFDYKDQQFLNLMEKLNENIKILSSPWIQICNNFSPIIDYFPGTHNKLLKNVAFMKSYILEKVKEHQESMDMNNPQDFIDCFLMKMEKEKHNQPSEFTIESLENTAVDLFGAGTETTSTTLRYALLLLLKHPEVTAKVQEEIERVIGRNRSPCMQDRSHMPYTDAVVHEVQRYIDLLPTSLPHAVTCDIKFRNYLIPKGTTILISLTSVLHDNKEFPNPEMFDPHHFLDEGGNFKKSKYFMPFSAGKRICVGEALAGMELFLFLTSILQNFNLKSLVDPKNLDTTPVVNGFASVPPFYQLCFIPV

inhibition, active:
O=C1c2ccccc2-c2ncnc3c(N4CCOCC4)cc(N4CCOCC4)c1c23 51.5%
CC(c1ccccc1)n1c(NCCCn2ccnc2)nc2c1c(=O)[nH]c(=O)n2C (stereo not drawn) 96.2%
CC(=O)Nc1cccc(Oc2cc(C#N)c(C#N)cc2N2CCOCC2)c1 61.5%
O=C(NCc1ccco1)c1cc2sccc2n1Cc1ccc(F)cc1 60.8%
CCOC(=O)CCc1c(C)c2ccc(OCc3nn[nH]n3)c(C)c2oc1=O 86.3%
COc1ccc(-n2c(SCC(=O)NCc3cccs3)nnc2-c2ccoc2C)cc1 66.1%
COC(=O)c1cn(-c2ccccc2)nc1-c1cccnc1 51.7%
O=C(COc1ccccc1)Nc1nonc1NC(=O)COc1ccccc1 52%
CCOC(=O)CSc1nc2c(sc(=S)n2CCc2ccccc2)c(=O)n1Cc1ccco1 66.9%
CCSC(C)CC1C/C(=N/O)c2c(C)noc2C1 (stereo not drawn) 61.3%
Cc1occc1C(=O)Nc1nnc(-c2ccncc2)s1 90.1%
CC(C)C[C@H](NC(=O)NCCc1ccc(Cl)cc1)C(=O)O 59.9%
CCOc1ccc(NC(=O)c2ccccc2NS(C)(=O)=O)cc1 54.1%
CCOc1ccc(C(=O)Nc2ccncc2)cc1 94.8%
CCCOC(=O)c1[nH]c2c(c1C)C(=O)CC(c1cc(OC)c(OC)c(OC)c1)C2 (stereo not drawn) 66.2%
CCOC(=O)C1=C(C)NC(C)=C(C(=O)OCC)C1C1=COCCO1 77.4%
O=C(Nc1cnn(Cc2ccc(Cl)cc2)c1)C1CCCC1 56.1%
COc1ccc(-n2c(SCC(=O)NCc3ccco3)nnc2-c2c[nH]c3ccccc23)cc1 58.8%
CCOC(=O)c1ccc(COC(=O)CCc2nc(-c3ccccc3)c(-c3ccccc3)o2)cc1 85.6%

inhibition, inactive:
COc1ccc(-n2cnc3cc(NCc4ccco4)ccc32)cc1 32.8%
O=C(Nc1cccc(Cl)c1)Nc1nnc(-c2ccccc2)o1 8.9%
O=[N+]([O-])c1ccc(Oc2ccc(F)cc2Br)c2ccncc12 6.1%
Cc1[nH]n(-c2cccc(Cl)c2)c(=O)c1-c1ccc(Cl)cc1 -1%
COc1nc(NCc2ccc(Cl)cc2)nc(OC)n1 9.7%
COc1ccc(-c2nc(-c3ccccc3)no2)c(OC)c1 -7%
COCCCn1c(CCC(=O)O)ccc1-c1ccc(F)cc1 39.8%
O=C(Nc1ccc(NC(=O)c2cccs2)cn1)c1ccco1 23.5%
CC(=O)Oc1cccc(N2C(=O)C3CC=C(Cl)CC3C2=O)c1 (stereo not drawn) 3.2%
Cc1cc(NC(=O)CN2CCCC(C)C2)n(-c2nc3ccccc3s2)n1 (stereo not drawn) 22.2%
COc1cccc(-c2nc(S(=O)(=O)c3ccccc3)c(N3CCOCC3)o2)c1 27.5%
Cc1cc(C)nc(N2CCN(c3ncnc4c3oc3ccccc34)CC2)n1 -20.3%
CCOC(=O)C1CCN(C(=O)C2CCN(S(=O)(=O)c3c(C)noc3C)CC2)CC1 10.2%
O=[N+]([O-])c1c(NCCO)cc(Sc2nc3ccccc3s2)c2nonc12 12.3%
COc1ccc(CNC(=O)C2CCC(CNc3c(N4CCOCC4)c(=O)c3=O)CC2)cc1 (stereo not drawn) -7.6%
Cc1nnc2sc(-c3ccco3)nn12 -2.2%
O=C(NCc1ccc(Cl)cc1)c1cc2c(nc3sccn32)s1 17.9%
CCCCOc1ccc(CSC(=N)N)cc1[N+](=O)[O-] 20%
Cc1ccc(S(=O)(=O)N2CCN(S(=O)(=O)N3CCOCC3)CC2)cc1 -55.7%
COc1ccc(-c2nc(SCC(=O)N3CCOCC3)n[nH]2)cc1 -9.6%
Cc1ccc(S(=O)(=O)N(CC(=O)NCCSC2CCCCC2)c2ccccc2F)cc1 -9.7%
Cc1cc(OC(=O)c2ccc(Cl)cc2)cc(=O)n1C 32%
CN1/C(=c2/s/c(=C3/C(=O)N(c4ccccc4)NC3=Nc3ccccc3)n(C)c2=O)C(C)(C)c2ccccc21 19%
Cc1cc(C)c([N+](=O)[O-])cc1-c1ccc(/C=N/NC(=O)c2nonc2N)o1 22.2%
CCc1ccc(N(CC)c2ncnc3nc[nH]c23)cc1 3.4%
CCC(=O)Nc1cccc(NC(=O)CSc2nnnn2C2CCCC2)c1 16.4%
O=C(OCC(=O)N1CCCC1)c1ccco1 5.6%
Nc1c(C(=O)NCc2ccccc2)sc2nc3c(cc12)C(=O)CCC3 6%
Cn1c(SCC(=O)N2CCOCC2)nnc1-c1ccc(NC(=O)c2ccccc2F)cc1 13%
CN1CCN(Cc2nc3c(c(=O)n(C)c(=O)n3C)n2Cc2cccc3ccccc23)CC1 -8.7%
CCOC(=O)/C=c1\s/c(=C\c2ccccc2OC)c(=O)n1CC(=O)N1CCOCC1 2%
C/C(=N\O)C1(C)N(O)C(C)(C)C(c2ccc(Br)cc2)=[N+]1[O-] (stereo not drawn) -4.6%
COc1cc(NS(=O)(=O)c2ccc(N/C=C(\C=O)c3nc4cc(Cl)ccc4o3)cc2)nc(OC)n1 39.2%
CCOc1ccc2nc(SC(CC)C(=O)Nc3cc(C)on3)sc2c1 (stereo not drawn) -4.1%
c1ccc(CCC2=NCCn3cccc32)cc1 4.5%
COC(=O)C1=C(N)Oc2cc(C)oc(=O)c2C1c1cccnc1 (stereo not drawn) 37.9%
CCCc1[nH]nc2c1C(c1ccc(Br)s1)C(C#N)=C(N)O2 (stereo not drawn) 33%
Cc1nn(Cc2ccc(F)cc2)c(C)c1NC(=O)c1noc2c1CCc1ccccc1-2 -1.9%
CCOc1ccccc1NC(=O)CCN1CCN(S(=O)(=O)c2ccc(OC)cc2)CC1 41.4%
C=CCn1c(=N)n(CC(O)COc2ccc(OC)cc2)c2ccccc21 (stereo not drawn) -0.2%
CCCOc1cccc(C(=O)Nc2nnn(CCC)n2)c1 38.6%
COc1ccc(-n2c(SCC(=O)Nc3ccc4c(c3)OCO4)nnc2C(C)N2CCCCC2)cc1 (stereo not drawn) 20.2%
CSCCC(Nc1nc2ccccc2s1)C(=O)O (stereo not drawn) 25.8%
Cc1ccc(-c2n[nH]c(=S)n2/N=C/c2cc3c(cc2[N+](=O)[O-])OCO3)cc1 18%
CCOC(=O)N1CCN(C(c2cccnc2)c2ccc3cccnc3c2O)CC1 (stereo not drawn) 32.6%
CCCN(Cc1cc2cccc(C)c2[nH]c1=O)S(C)(=O)=O 36.4%
c1ccc(-n2ncc(-c3nn[nH]n3)n2)cc1 46.2%
CCN(CC)CC(=O)Nc1nn(-c2ccccc2)nc1C(N)=O -20.1%
CCC(C)(NC(=O)c1ccccn1)C(=O)NC1CCCCC1 (stereo not drawn) 12.3%
Fc1ccccc1C(c1nnnn1Cc1ccc2c(c1)OCO2)N1CCN(Cc2ccccc2)CC1 (stereo not drawn) 45.6%
O=c1c2ccccc2nc2n1C(CSCc1cccc(C(F)(F)F)c1)CS2 (stereo not drawn) 38.6%
COc1ccc(OCCCC(=O)Nc2nnc(C3CCCO3)s2)cc1 (stereo not drawn) 45.3%
O=C1CCc2cc(S(=O)(=O)N3CCC(C(=O)NCc4ccccc4Cl)CC3)ccc2N1 24.7%
CCC(=O)Nc1ccc(C(=O)Nc2ccc3c(c2)C(=O)N(CC2CCCO2)C3=O)cc1 (stereo not drawn) 18.8%
Cc1cccc(-n2ncc3c(N4CCc5ccccc54)ncnc32)c1 -9.6%
O=C(c1ccc2c(c1)OCO2)N1CCN(C(=O)c2ccco2)CC1 15.8%
CC(C)(C)n1c(=O)[nH]c2c(c1=O)CCC2 -7.2%
CCOCCCNC(=O)c1c[nH]c2cc(C)ccc2c1=O -8.1%
CCOC(=O)N1CCN(Cc2nc(N)nc(Nc3ccc(C)cc3)n2)CC1 15.5%
Cc1ccc2nc3n(c(=O)c2c1)CCC3 21%
Cn1c(=O)[nH]c(=O)c2c1nc(N1CCCCCC1)n2CC(=O)c1ccccc1 7.5%
C#CCN1C(=O)C(O)(CC(=O)c2cc(OC)ccc2OC)c2ccccc21 (stereo not drawn) 30.3%
COc1ccc(CCNC(=O)CN(c2ccccc2)S(C)(=O)=O)cc1OC 4.9%
O=P(O)(CP(=O)(c1ccccc1)c1ccccc1)c1ccccc1O -5.8%
CC(=O)Nc1cccc(-c2cnc3ccccc3n2)c1 49.7%
CC(C)c1ccc(Nc2ncccc2C#N)cc1 3.6%
COC(=O)C(NC(C)=O)(Nc1nc2c(s1)CCCC2)C(F)(F)F (stereo not drawn) 26.9%
CCC(CC)C(=O)N1CC(=O)Nc2ccc(Br)cc2C1c1ccccc1 (stereo not drawn) 49.6%
CN(CCCC(=O)Nc1nccs1)S(=O)(=O)c1ccc(Cl)cc1 38.4%
O=[N+]([O-])c1ccc(C=Nc2ccc(Cl)cc2Cl)s1 7.9%
COc1ccc(S(=O)(=O)N2CCN(C(=O)c3cccs3)CC2)cc1OC -35.4%
CCN(CC)CCN1C(=O)C(=O)/C(=C(/O)c2cnn(-c3ccccc3)c2C)C1c1cccs1 (stereo not drawn) -11.5%
C=CCNC(=O)c1csc(-c2ccccc2)n1 35.2%
COc1ccccc1OCCOc1ccc(/C=N/n2cnnc2)cc1 44.5%
Cn1c(SCC(=O)c2cccs2)nnc1-c1ccco1 -12.6%
Cc1cc(C)cc(N(CC(=O)Nc2c(C)n(C)n(-c3ccccc3)c2=O)S(C)(=O)=O)c1 16.3%
Cc1csc(NC(=O)C2CCCN2C(=O)OCC(C)C)n1 (stereo not drawn) 21.7%
CCCc1nc(N)nc2c1C(=O)CC(C)(C)C2 -35.3%
O=C(CSc1nnnn1-c1ccc2c(c1)CCC2)Nc1ccc2c(c1)OCCO2 0.6%
